PubChem BioAssay AID504700 (The Scripps Research Institute Molecular Screening Center, 2011)
Among all 340,000 compounds or so, about 270 (0.079%) were called active. For the sample, actives were picked, then their nearest neighbours and some compounds at random. Unmarked numbers belong to inactive results.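 How the source made its calls: active means activation above a cutoff set at the mean over all compounds plus 3 SD (cut at about 18% in these data); inactive means the rest.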

Molecular target: cAMP-dependent protein kinase catalytic subunit beta (Homo sapiens) + cAMP-dependent protein kinase type II-beta regulatory subunit (Homo sapiens) (UniProt P22694+P31323)
Sequence (P31323 whole entry, looked up, other chains not shown): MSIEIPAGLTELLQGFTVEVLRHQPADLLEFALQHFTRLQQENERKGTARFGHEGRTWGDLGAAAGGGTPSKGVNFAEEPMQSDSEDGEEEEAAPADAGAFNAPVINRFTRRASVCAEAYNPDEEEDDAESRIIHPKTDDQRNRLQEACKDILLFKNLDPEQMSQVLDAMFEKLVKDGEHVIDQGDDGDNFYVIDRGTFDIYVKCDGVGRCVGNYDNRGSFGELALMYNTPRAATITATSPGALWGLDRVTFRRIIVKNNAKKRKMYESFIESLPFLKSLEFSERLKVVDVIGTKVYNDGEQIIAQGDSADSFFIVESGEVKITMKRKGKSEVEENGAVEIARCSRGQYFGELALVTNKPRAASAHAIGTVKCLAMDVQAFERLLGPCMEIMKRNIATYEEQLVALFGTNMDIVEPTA
Assay: activators of PKA-R2B holoenzyme, primary screen, biochemical, fluorescence polarization, Cy5-IP20, human (AID 504700);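 further: higher means more holoenzyme dissociation and a rise in polarization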
Details: PKA-R2B holoenzyme dissociation, at 11.4 µM, active compounds read high, 0% DMSO only, 100% 113 µM cGMP, R2B truncated from residue 108, S112A mutant

| Structure (SMILES) | activation |
| --- | --- |
| C/C(COc1ccccc1)=N\NC(=O)c1nnn(-c2nonc2N)c1-c1ccc(C)cc1 | -17.1% |
| COc1ccc(N(CC(=O)NCc2ccc(F)cc2)C(=O)CCC(=O)Nc2nccs2)cc1 | -12.4% |
| CCCC(=O)Nc1ncnc2c1ncn2[C@@H]1O[C@@H]2OP(=O)(O)OC[C@H]2[C@H]1OC(=O)CCC | 42.6% (active) |
| CNS(=O)(=O)c1ccc2c(c1)[nH]c(=S)n2C | 9.72% |
| COc1ccc(OC)c(NC(=O)C2CCCN2S(=O)(=O)c2ccc3c(c2)CC(C)N3C(C)=O)c1 (stereo not drawn) | -3.21% |
| O=C(CNC(=O)c1ccco1)OCC(=O)c1ccccc1 | 3.42% |
| O=C1NC(Cc2ccccc2)c2nc3ccc(Br)cc3c(=O)n2-c2cc3ccccc3cc21 (stereo not drawn) | -6.52% |
| CCOC(=O)c1c(C)[nH]c(C)c1C(=O)COC(=O)/C=C/c1cccc([N+](=O)[O-])c1 | -7.22% |
| O=C(CN(C(=O)CCC(=O)Nc1nccs1)c1ccc(F)cc1)NCc1ccc2c(c1)OCO2 | 18.4% (active) |
| CCCCN1C(=O)C(CC(=O)NC(c2ccccc2)c2ccccc2)CC(C(=O)N2CCOCC2)=C1C (stereo not drawn) | -5.21% |
| CN1CCn2cnc(C(=O)NCC(=O)OC(C)(C)C)c2C1=O | 6.86% |
| COc1ccc(CN2C(=O)C(CC(=O)NCc3cccc4ccccc34)CC(C(=O)N3CCOCC3)=C2C)cc1 (stereo not drawn) | 2.78% |
| Cc1ccc(S(=O)(=O)N2CCCCC2)cc1NC(=O)CCNC(=O)c1ccccc1Cl | 16.1% |
| COC(=O)C[C@H]1C[C@@H]2c3cc(N(C)C)ccc3O[C@@H]2[C@H](CO)O1 | 5.15% |
| C[C@H]1CN([C@@H](C)CO)C(=O)c2cc(Br)cnc2O[C@H]1CN(C)S(=O)(=O)c1cccs1 | -1.49% |
| CCOc1ccc(NS(=O)(=O)c2ccc(C(=O)NCC3CCCO3)cc2)cc1 (stereo not drawn) | -2.2% |
| CC(C)CCOc1ccc(C(=O)Nc2cc(S(=O)(=O)N3CCOCC3)ccc2N2CCOCC2)cc1 | -1.72% |
| C=CCn1nc(C(=O)OCC)cc1-c1sc(NC(=O)c2ccccc2)nc1C | 4.98% |
| CC1CCN(c2ccc3c(c2)S(=O)(=O)c2cc(C(=O)O)ccc2C3=O)CC1 | -8.29% |
| O=C(COC(=O)c1cncc(Br)c1)Nc1ccc(S(=O)(=O)N2CCOCC2)cc1 | -6.43% |
| CSc1ncnc2c1ncn2CCCNCC(C)c1ccccc1 (stereo not drawn) | -3.46% |
| CCOc1cc(/C=N/NC(=O)c2ccncc2)cc(Br)c1O | -1.34% |
| Cc1ccc([C@H]2N[C@]3(CCCN(CC4CCCCC4)C3=O)[C@H]3C(=O)N(Cc4ccccc4)C(=O)[C@@H]23)cc1 | -3.62% |
| COc1ccc(C(=O)OCC(=O)Nc2cc(C)on2)cc1F | 1.88% |
| CCN(CC)CCN(C(=O)c1ccc2c(c1)CCCC2)c1nc2c(OC)cccc2s1 | -1.68% |
| CC1(C2CC2)NC(=O)N(CC(=O)N2CCN(c3ccccc3F)CC2)C1=O (stereo not drawn) | 1.69% |
| COc1cccc(OCC(=O)NCCS(=O)(=O)N2CCN(c3ccccc3)CC2)c1 | 0.99% |
| Cc1nn(Cc2ccccc2)c(C)c1C(=O)NCCN1C(=O)S/C(=C\c2ccc(F)cc2)C1=O | -11.8% |
